Growth data for 9 compounds are collected here from PubChem BioAssay (NCI).

Test systems include K-562 leukemia; MALME-3M melanoma; MDA-MB-231 breast; RXF 393 renal; SF-268 CNS; SF-295 CNS; SF-539 CNS; UACC-257 melanoma; M14 melanoma; DU-145 prostate.
What all share (assay): NCI-60 one-dose screen, 48 h (100 = growth as untreated, 0 = no growth, -100 = all killed)
Conditions in all cases: 10 µM

The structures appear in SMILES notation. This is part of a sample that, as a whole, favours compounds with a hit. Of some 83,000 tested, about 20% had one in any assay.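 Growth was measured after 48 h exposure to one concentration of compound in 96-well plates. Values under 10 count as active.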 A number with no mark means an inactive call. Activity calls are given as the source filed them.

Consider `O=[N+]([O-])c1cc[n+]([O-])c2ccccc12`, for which the growth in the assay with K-562 leukemia was 0.325% (active); in the assay with MALME-3M melanoma, -69% (active); with MDA-MB-231 breast, -45.1% (active); with RXF 393 renal, -87.1% (active); in the assay with SF-268 CNS, 3.65% (active); in the assay on SF-295 CNS, -17.7% (active). Moreover, the growth in the assay on SF-539 CNS is -35% (active); in the assay with UACC-257 melanoma, -47.1% (active); in the assay on M14 melanoma, -92.9% (active).
Take `CCOP(=O)(OCC)/C(C#N)=C/c1ccc(Br)cc1`: the growth in the assay on DU-145 prostate is 107%; in the assay with MALME-3M melanoma it was 107%; in the assay on MDA-MB-231 breast it was 106%; in the assay on SF-268 CNS, 95.2%; with SF-295 CNS, 106%; in the assay on SF-539 CNS it was 95.9%. The growth in the assay with UACC-257 melanoma was 93.7%; in the assay with M14 melanoma it was 98.4%.
For the compound `NC(=O)c1cc([N+](=O)[O-])c(Cl)c([N+](=O)[O-])c1Cl`, the growth in the assay on K-562 leukemia is 8.14% (active); in the assay on MALME-3M melanoma it was -51.5% (active); in the assay with MDA-MB-231 breast, 1.49% (active); with RXF 393 renal, -89.6% (active); with SF-295 CNS, 95.5%; with SF-539 CNS, 5% (active). Moreover, the growth in the assay with UACC-257 melanoma is -29.2% (active); with M14 melanoma, -21.9% (active).
As to `CCCCCCCC[N+]12CN3CN(CN(C3)C1)C2`, the growth in the assay with DU-145 prostate is 101%; in the assay on K-562 leukemia it was 124%; with MALME-3M melanoma it was 98%; with RXF 393 renal, 105%; with SF-268 CNS, 95%; in the assay with SF-295 CNS, 95.6%. Also, the results for the growth in the assay with SF-539 CNS, in the assay on UACC-257 melanoma and with M14 melanoma were 92.7%, 98.9% and 89.5%, respectively.
Take `COc1cc(/C=C/[N+](=O)[O-])cc(OC)c1OC`: the growth in the assay on DU-145 prostate is 9.73% (active); in the assay on K-562 leukemia it was 5.19% (active); with MALME-3M melanoma it was -30.2% (active); in the assay with MDA-MB-231 breast, 34%; in the assay on SF-268 CNS, 28.6%; in the assay on SF-295 CNS, 69%. Besides, the growth with SF-539 CNS was -61.3% (active); in the assay on UACC-257 melanoma, -15.8% (active); in the assay with M14 melanoma, -6.32% (active).
On to `O=C1C=Cc2ccccc2C1=O`, for which the growth in the assay on DU-145 prostate was 45.9%; with K-562 leukemia it was 38.6%; with MALME-3M melanoma it was 52.7%; in the assay with MDA-MB-231 breast, 67.1%; with RXF 393 renal, 46.5%; in the assay with SF-268 CNS, 87.8%. For the same compound, the growth with SF-295 CNS is 94%; in the assay with SF-539 CNS, 76.7%; in the assay with UACC-257 melanoma, 75.9%; in the assay on M14 melanoma, 39.4%.
Consider `COC1CC2C=C(C)/C=C/C=C/C(=O)NC(c3ccccc3)C/C=C/CCC(O)CC(=O)C2=C1O` (stereo not given), for which the growth in the assay with DU-145 prostate was -85.6% (active); with K-562 leukemia, -52.2% (active); with MALME-3M melanoma it was -84.5% (active); in the assay with MDA-MB-231 breast it was -74.8% (active); in the assay with RXF 393 renal, -90.6% (active); in the assay with SF-268 CNS, -78.3% (active). In addition, the growth is -89.3% (active) with SF-295 CNS, -99.4% (active) in the assay on SF-539 CNS and -95.7% (active) with M14 melanoma.
On to `O=[N+]([O-])/C=C\c1ccc2c(c1)OCO2`, for which the growth with DU-145 prostate is 88.7%; in the assay with K-562 leukemia, 78.2%; with MDA-MB-231 breast it was 101%; in the assay on RXF 393 renal, 74.4%; in the assay on SF-268 CNS, 86.7%; in the assay on SF-295 CNS, 83.3%. In addition, the growth in the assay with SF-539 CNS is 94.8%; in the assay with UACC-257 melanoma, 75%; in the assay with M14 melanoma, 76.6%.
For `C[CH2][Hg][S]c1ccccc1C(=O)O`, the growth in the assay with DU-145 prostate was -28.6% (active); in the assay with K-562 leukemia, -4.39% (active); with MALME-3M melanoma, -96.4% (active); with MDA-MB-231 breast, -5.17% (active); in the assay on RXF 393 renal it was -96.8% (active); with SF-268 CNS it was -18.6% (active). The growth is 97.2% in the assay on SF-295 CNS, -98.5% (active) with UACC-257 melanoma and -67.1% (active) with M14 melanoma.
